Laboratory results published in PubChem BioAssay (Tox21).
Inconclusive results are not listed. Where a call stands in place of a potency, no number is given. Active and inactive are the calls of the source. The call rests on the fitted dose curve; in most records, active means well fitted cell-killing curve with a large enough effect in the repeat runs; inconclusive means weak or mixed curves, or effect the other way; inactive means flat fitted curve, though single readings scatter.

Test: Human pregnane X receptor (PXR) small molecule agonists, qHTS cell viability counter screen (AID 1346977); further: nearly all actives have a fitted effect of over 50% in size
Conditions: PXR-Luc HepG2 viability, CellTiter-Fluor, 24 h; series mostly up to 92.4 µM
From the text: U.S. Tox21 Program National Center for Advancing Translational Sciences [NCATS] NIH Chemical Genomics Center [NCGC] U.S. Environmental Protection Agency [EPA] National Institutes of Environmental Health Sciences [NIEHS] National Toxicology Program [NTP] U.S. Food and Drug Administration [FDA] Tox21 Assay Overview: The human pregnane X receptor (hPXR) regulates the expression of several drug metabolizing enzymes and induction of these proteins is a major mechanism for developing drug resistance in cancer. One such key enzyme catalyzing the drug metabolism is cytochrome P450 3A4 (CYP3A4). Changes in CYP3A4 expression affect drug metabolism, thereby reducing the therapeutic efficacy and altering toxicological response to a drug and which finally causes adverse drug interaction. To screen Tox21 libraries for compounds that activate hPXR-mediated CYP3A4 gene expression, PXR-Luc HepG2 cells were used. Also cytotoxicity of the compounds was tested in parallel by measuring the cell viability using CellTiter-Fluor assay system in the same wells.
Tox21 Assay Protocol Summary: PXR-Luc HepG2 cells were dispensed at 2,000 per well in 5uL of assay medium containing 5% charcoal-stripped FBS into white solid bottom 1536-well plates (Corning Life Sciences, Corning, NY) using a Multidrop Combi (Thermo Scientific, Waltham, MA) dispenser. The assay plates were incubated at 37 C and 5% CO2 for 5hr, and then 23nL of compounds dissolved in DMSO and positive control were transferred using a Pintool station (Wako, San Diego, CA). The assay plates were incubated at 37C and 5% CO2 for 24hr. For cytotoxicity read, after 23hr incubation at 37C, 1uL CellTiter-Fluor reagent (Promega Corporation, Madison, WI) was added to each well of the assay plates using Flying Reagent Dispenser (FRD, Aurora Discovery, San Diego, CA). After 1hr incubation at 37C and 5% CO2, the fluorescence signal was quantified using a ViewLux plate reader (PerkinElmer, Shelton, CT).
Potency means the concentration at half of the fitted maximal effect.

| SMILES | Potency |
| --- | --- |
| COC1CCC=CO1 (stereo not given) | inactive |
| COc1ccc2nc(S(=O)Cc3ncc(C)c(OC)c3C)[nH]c2c1 (stereo not given) | inactive |
| CC(CCc1ccc(O)cc1)NCCc1ccc(O)c(O)c1 (stereo not given) | inactive |
| COc1ccc(/C=C/C(=O)c2ccc(OC)cc2OC)cc1 | inactive |
| C=Cc1ccc(OC(C)=O)cc1 | inactive |
| Oc1ccc2c(c1)Cc1ccccc1-2 | inactive |
| COc1cc(OC)c2ccc(=O)oc2c1 | inactive |
| CCCCCCCCCCCCCCCCCC(=O)OCC(CC)CCCC (stereo not given) | inactive |
| CC(C)c1ccc(C(=O)N=C(N)N)cc1S(C)(=O)=O | inactive |
| Cc1ccc(Cl)cc1N | inactive |
| Nc1nc(-c2ccc([N+](=O)[O-])cc2)cs1 | inactive |
| O=S(=O)(O)CO | inactive |
| O=C(Nc1ccc(C(=O)O)c(O)c1)c1ccccc1 | inactive |
| CC(C)(O)c1coc(S(=O)(=O)NC(=O)Nc2c3c(cc4c2CCC4)CCC3)c1 | inactive |
| CCC(CO)(CO)[N+](=O)[O-] | inactive |
| Nc1ccc(F)cc1 | inactive |
| CCO[Si](C)(CCCOCC1CO1)OCC (stereo not given) | inactive |
| CCCCCCCC/C=C\CCCCCCCC(=O)OCCO | inactive |
| O=C(O)CCS | inactive |
| Nc1ccc(NC(=O)c2ccc(N)cc2)cc1 | inactive |

| SMILES | Potency |
| --- | --- |
| COC(=O)Nc1nc2ccc(C(=O)C3CC3)cc2[nH]1 | inactive |
| O=C(CCS)OCC(COC(=O)CCS)(COC(=O)CCS)COC(=O)CCS | inactive |
| CC(C)(C)C1(CCc2ccc(Cl)cc2)CO1 (stereo not given) | inactive |
| O=C(O)/C=C/c1ccc(O)c(O)c1 | inactive |
| CCCCC[C@H](O)/C=C/[C@H]1[C@H](O)CC(=O)[C@@H]1C/C=C\CCCC(=O)O | inactive |
| CN1CCCN(C(c2ccccc2)c2ccc(Cl)cc2)CC1 (stereo not given) | 13.3 µM (active) |
| Cc1ccc(Nc2c(F)cccc2Cl)c(CC(=O)O)c1 | inactive |
| CC(=O)Oc1cccc(O)c1 | inactive |
| CC(C)N=C=NC(C)C | inactive |
| O=C(O)CCCc1c[nH]c2ccccc12 | inactive |
| CCSC(=O)N(CC)CC | inactive |
| CCCCCCC(O)CCCCCCCCCCC(=O)OC (stereo not given) | inactive |
| COc1cc(NC(C)CCCN)c2ncccc2c1 (stereo not given) | 29.8 µM (active) |
| CC(C)COC(=O)COc1cc(Cl)c(Cl)cc1Cl | inactive |
| COc1ccc(C2C(=O)c3ccccc3C2=O)cc1 | inactive |
| CC(C)(C)S | inactive |
| O=C(c1ccccc1)c1ccc(O)cc1 | inactive |
| CCCCCCCCCCCCCOS(=O)(=O)O | inactive |
| COc1ccc(-c2cc(C(F)F)nn2-c2ccc(S(N)(=O)=O)cc2)cc1F | inactive |
| Nc1ccn([C@H]2CS[C@@H](CO)O2)c(=O)n1 | inactive |
